What follows are compounds tested on tubulin (bovine brain) (assay: tubulin polymerization end-point dOD, fold change relative to DMSO vehicle; higher = more polymerization (stabilization)). Conditions: 50 µM; 60 min; 37 °C.
Summary of the method: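 Using the Cytoskeleton HTS-Tubulin polymerization kit, 4 mg/ml bovine brain tubulin in G-PEM buffer (PIPES pH 6.9, MgCl2, EGTA, GTP) was combined on ice in 384-well plates with compound at a final 50 μM in 0.5% DMSO. After warming to 37°C in a Tecan reader, the plates were read at 340 nm once a minute for 1 hour. Values give the end-point change in optical density as percent fold change over DMSO vehicle, normalized per run with the means and standard deviations of DMSO and reference-control wells.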

SMILES	tubulin polymerization end-point dOD [%]
COc1ccc2cc(CNc3ncnc4[nH]ncc34)ccc2c1	-12.6
O=C(Nc1ncc(Cc2ccccc2)s1)c1cc(Br)c[nH]1	2.89
COC(=O)Nc1nc2cc(C(=O)c3ccccc3)ccc2[nH]1 [Mebendazole]	6.22
O=c1[nH]c(/C=C/c2ccccc2)nc2sc3c(c12)CCCC3	-32.9
COc1ccccc1N1CC[NH+](Cc2c(-c3ccccc3)nc3sccn23)CC1	-21.9
O=C(Nc1ncc(Cc2ccccc2Br)s1)c1cnccn1	6.47
CCOc1ccc(S(=O)(=O)Nc2cc(Br)c3oc(C)c(C(C)=O)c3c2)cc1	-25.4
COC(=O)Nc1nc2cc(Sc3ccccc3)ccc2[nH]1 [Fenbendazole]	-27.1
CCc1ccc2nc(SCC(=O)Nc3cc(C)ccc3C)c(C#N)cc2c1	-12.2
Cc1ccc(NC(=O)CSc2nc3cc4c(cc3cc2C#N)OCCO4)c(C)c1	-24.1
Cc1cc2nc(-c3ccc(SCC#N)nc3)[nH]c2cc1C	51.8
Cc1ccc(C(=O)Nc2nc3ccc(Oc4ccccc4)cc3s2)cn1	15.6
COc1ccc(CCNC(=O)CSc2nc3cc4c(cc3cc2C)OCO4)cc1OC	-49.9
Cc1ccccc1/C=N/N=C1\NC(=O)C(Cc2ccccc2C)S1 (stereo not drawn)	-10.8
COc1ccc(CNc2c(-c3ccccc3O)nc3cnccn23)cc1	0.31
COc1ccc2cc(CN(Cc3cccs3)C(=O)Nc3ccccc3Cl)c(=O)[nH]c2c1	-57.2
COc1ccc(OCc2nnc(SCC(N)=O)n2-c2cc(C)ccc2C)cc1	-39.4
O=C1NC(c2c(-c3ccccc3)[nH]c3ccccc23)Nc2ccccc21 (stereo not drawn)	-92.1

— the supplement of paper PMC4380459
